This note sets out measurements from PubChem BioAssay (Tox21).

“And” between values parts separate entries of the source, which are not always exact repeats. Equal entries are not always repeated. Results filed as inconclusive are left out. Where a structure was tested more than once in an assay, its records may differ in their call. The source made the active and inactive calls. Unless noted, calls follow the shape of the full dose curve.

Test [1] in a line: Nuclear factor erythroid 2-related factor 2/antioxidant responsive element (Nrf2/ARE) small molecule agonists: luciferase reporter gene qHTS assay in human keratinocytes (AID 1919969). Also: nearly all actives have a fitted effect of over 35% in size. Also: potency is read from the fitted curve at half-maximal effect. For orientation: Reporter assays use an easily measured gene product as a stand-in for the process of interest.
In test [2] the target is KiSS-1 receptor (Homo sapiens) (UniProt Q969F8). The test is described as follows: Human kisspeptin (KISS1R) small molecule agonists, calcium flux assay in KISS1R-HEK293 cells (AID 1920064; active = well fitted activation curve with a large enough effect in the repeat runs). The procedure, abridged: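 Intracellular calcium mobilization in KISS1R-HEK293 cells was recorded by fluorescence (Ex/Em 480/540) for 3 min following compound addition to cells pre-loaded 1 h with calcium dye.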
KiSS-1 receptor (Homo sapiens), sequence (Q969F8 whole entry, looked up): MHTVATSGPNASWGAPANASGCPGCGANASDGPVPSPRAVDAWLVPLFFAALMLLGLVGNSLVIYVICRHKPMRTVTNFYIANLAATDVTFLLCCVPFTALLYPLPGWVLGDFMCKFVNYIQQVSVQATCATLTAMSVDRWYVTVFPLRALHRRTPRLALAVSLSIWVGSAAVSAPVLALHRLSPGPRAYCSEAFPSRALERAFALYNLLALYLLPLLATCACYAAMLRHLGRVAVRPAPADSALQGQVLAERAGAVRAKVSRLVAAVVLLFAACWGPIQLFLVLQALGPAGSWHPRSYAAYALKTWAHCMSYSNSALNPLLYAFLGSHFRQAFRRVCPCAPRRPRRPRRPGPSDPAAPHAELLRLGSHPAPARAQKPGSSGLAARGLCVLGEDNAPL
In general terms: Calcium assays in cells follow changes in intracellular calcium, usually with a dye or a luminescent sensor.

The nature of test [3]: G protein-coupled receptor (GPCR) small molecule agonists, calcium flux assay: HEK293 wild type cell line counter screen (AID 1920065). Also: potency is read from the fitted curve at half-maximal effect. The procedure, abridged: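 In this agonist-mode screen, ATP is the positive control and DMSO the vehicle. Cells grow 18 h before a 1 h dye incubation at 37 C; signal is taken at Ex/Em 480/540 over 3 min.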
Test [4] in a line: p53 small molecule agonists, cell-based qHTS assay with human liver microsomes (AID 1963577).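 Also: p53 response element beta-lactamase reporter cells with liver microsomes plus NADPH.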 The procedure, abridged: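 16 h, 37 C exposure of p53RE-bla cells to compounds with human liver microsomes and NADPH (0.5 mg/mL final each); detection via LiveBLAzer mixture, 2 h dark at room temperature.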
The nature of test [5]: p53 small molecule agonists, cell-based qHTS assay with rat liver microsomes (AID 1963578). The procedure, abridged: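 With rat liver microsomes and NADPH present (0.5 mg/mL final each), p53RE-bla cells are treated with compound for 16 h at 37 C. LiveBLAzer detection mixture is then applied for 2 h at room temperature in the dark.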
(In general: Quantitative high-throughput screening tests each substance at several concentrations.)

The nature of test [6]: p53 small molecule agonists, cell-based qHTS assay with human liver microsomes: qHTS cell viability counter screen (AID 1963579). Also: nearly all actives have a fitted effect of over 45% in size. The procedure, abridged:
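In this multiplexed counter screen, the reporter plates were subsequently treated with CellTiter-Glo so that cell viability, reflected by luminescence, could be recorded for p53RE-bla cells dosed 16 h with compounds under microsomal activation (HLM and NADPH).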

The nature of test [7]: p53 small molecule agonists, cell-based qHTS assay with rat liver microsomes: qHTS cell viability counter screen (AID 1963580). Also: nearly all actives have a fitted effect of over 45% in size. The procedure, abridged: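 In HCT-116 cells carrying a p53 response element-bla reporter, compounds were metabolically activated in situ by rat liver microsomes with NADPH over 16 h. Cell ATP content then served as the cytotoxicity measure.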
Test [8] is described as follows: p53 small molecule agonists, cell-based qHTS assay: qHTS cell viability counter screen (AID 1963581). Also: nearly all actives have a fitted effect of over 45% in size. The procedure, abridged:
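Compounds are pinned onto HCT-116 p53RE-bla cells and left 16 h at 37 C. Following the reporter FRET read, ATP is quantified by CellTiter-Glo luminescence after 30 min at room temperature.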

Test [9] can be described thus: p53 small molecule agonists, cell-based qHTS assay (AID 1963582; active = well fitted activation curve with a large enough effect in the signal ratio in the repeat runs, not every such curve was filed as active; the % refers to the signal ratio). In short, it runs like this: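 Agonist activity was scored from beta-lactamase FRET fluorescence in p53RE-bla cells treated 16 h at 37 C with compounds in DMSO, substrate incubation being 2 h at room temperature.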
Test [10] addresses Beta-2 adrenergic receptor (Homo sapiens) (UniProt P07550). Briefly: Adrenergic beta2 receptor (ADRB2) small molecule agonists, cell-based qHTS assay (AID 1963593).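 Also: CHO cells stably overexpressing human ADRB2.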 In short, it runs like this: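 CHO cells stably over-expressing ADRB2 were plated overnight at 37C, then dosed with compounds plus a stimulation mix containing 100uM IBMX and 25uM Ro-20-1724 for 0.5hr at room temperature. cAMP was measured by HTRF competition, 1hr.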

Test [11] addresses D(2) dopamine receptor (Homo sapiens) (UniProt P14416). The test is described as follows: Dopamine D2 receptor (DRD2) small molecule agonists, cell-based qHTS assay (AID 1963594). Also: nearly all actives have a fitted effect of over 35% in size. Also: potency is read from the fitted curve at half-maximal effect. In short, it runs like this: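 HEK293 cells stably expressing DRD2 were cultured 24 h at 37 C, then given Ro20-1724 (0.1 mM final) and compounds for 10 min at room temperature. NKH477 (200nM) was then added for 30 min. cAMP was read by HTRF.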

Test [12] has the same target. The test is described as follows: Dopamine D2 receptor (DRD2) small molecule antagonists, cell-based qHTS assay (AID 1963595; active = well fitted inhibition curve with a large enough effect in the signal ratio in the repeat runs, with a control signal flat; the % refers to the signal ratio). In short, it runs like this: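 In this cell-based antagonist screen, compounds act for 10 min at room temperature before a 30 min challenge with 12 nM quinpirole and 200 nM NKH477. cAMP is quantified by HTRF competition in DRD2-HEK293 cells containing 0.1 mM Ro20-1724.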

The target in test [13] is Gonadotropin-releasing hormone receptor (Homo sapiens) (UniProt P30968). The test is described as follows: Human gonadotropin-releasing hormone receptor (GnRHR) small molecule agonists, calcium flux assay in GnRHR-HEK293 cells (AID 1920063). Also: nearly all actives have a fitted effect of over 35% in size. Also: potency is read from the fitted curve at half-maximal effect. In short, it runs like this: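 Tox21-format agonist screen using human GnRHR-expressing HEK293 cells and a fluorescent calcium dye; kinetic 3-min fluorescence reading after compound addition, 15-point concentration series run in triplicate.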
Gonadotropin-releasing hormone receptor (Homo sapiens), sequence (P30968 whole entry, looked up): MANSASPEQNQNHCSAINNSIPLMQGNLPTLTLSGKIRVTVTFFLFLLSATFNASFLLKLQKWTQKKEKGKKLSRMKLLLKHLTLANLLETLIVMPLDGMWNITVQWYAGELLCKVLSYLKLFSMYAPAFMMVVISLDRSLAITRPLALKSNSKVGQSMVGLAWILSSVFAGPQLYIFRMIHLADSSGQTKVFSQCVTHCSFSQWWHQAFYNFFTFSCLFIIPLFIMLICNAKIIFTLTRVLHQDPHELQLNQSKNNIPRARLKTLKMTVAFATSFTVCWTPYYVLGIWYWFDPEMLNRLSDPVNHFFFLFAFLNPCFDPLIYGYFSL

Test [14] deals with 5-hydroxytryptamine receptor 2A (Homo sapiens) (UniProt P28223). The test is described as follows: 5-hydroxytryptamine receptor 2A (HTR2A) small molecule antagonists, cell-based qHTS assay (AID 1963586). Also: nearly all actives have a fitted effect of over 45% in size. The procedure, abridged:
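Antagonist-mode intracellular calcium assay: DOI (4 nM) added after 5 min compound pre-incubation at room temperature to dye-loaded HTR2A-CHO cells. Fluorescence followed for 3 min, sampled every second.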

Test [15] deals with Muscarinic acetylcholine receptor M1 (Homo sapiens) (UniProt P11229). Briefly: Cholinergic receptor muscarinic 1 (CHRM1) small molecule antagonists, cell-based qHTS assay (AID 1963588). Also: nearly all actives have a fitted effect of over 40% in size. The procedure, abridged:
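CHRM1-CHO calcium-flux assay, antagonist mode. Cells were seeded 18 h, dye-loaded 1 h at 37 C and given compound for 5 min at RT, then acetylcholine was added at 50nM. FDSS fluorescence was read 3 min; 15 concentrations, three runs.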

For test [16] the target is unchanged. The test is described as follows: Cholinergic receptor muscarinic 1 (CHRM1) small molecule agonists, cell-based qHTS assay (AID 1963589). Also: nearly all actives have a fitted effect of over 35% in size. Also: potency is read from the fitted curve at half-maximal effect. In short, it runs like this:
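Stable CHRM1-CHO cells (human receptor) were incubated 18 h, dye-loaded for 1 h at 37 C and exposed to test compounds for agonist activity, with calcium-dependent fluorescence followed kinetically.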

The nature of test [17]: cAMP Responsive Elements (CRE) small molecule agonists, cell-based qHTS assay (AID 1963590). In short, it runs like this:
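FRET-based beta-lactamase readout (LiveBLAzer B/G, 2 h RT) quantified CRE activation in HEK 293T CRE-bla cells after 3 h treatment with DMSO-dissolved compounds.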

Test [18] in a line: cAMP Responsive Elements (CRE) small molecule antagonists, cell-based qHTS assay (AID 1963591; active = well fitted inhibition curve with a large enough effect in the signal ratio in the repeat runs, not every such curve was filed as active; the % refers to the signal ratio). In short, it runs like this:
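qHTS in CRE-bla HEK 293T cells: compound in DMSO, then 0.25 uM NKH477 (final), 3 h at 37 °C/5% CO2; beta-lactamase FRET read-out after 2 h substrate incubation.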

In test [19] the target is Beta-2 adrenergic receptor (Homo sapiens) (UniProt P07550). Briefly: Adrenergic beta2 receptor (ADRB2) small molecule antagonists, cell-based qHTS assay (AID 1963592). Also: nearly all actives have a fitted effect of over 50% in size. Also: potency is read from the fitted curve at half-maximal effect. In short, it runs like this:
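Cells (CHO, stable ADRB2 overexpression) incubated 18-20hr at 37C; compounds added from DMSO; agonist mix (1nM isoproterenol, 100uM IBMX, 25uM Ro-20-1724) added; 0.5hr RT; d2-cAMP and anti-cAMP-cryptate added; 1hr RT; 665/615 nm read.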

Test [20] deals with 5-hydroxytryptamine receptor 2A (Homo sapiens) (UniProt P28223). The test is described as follows: 5-hydroxytryptamine receptor 2A (HTR2A) small molecule agonists, cell-based qHTS assay (AID 1963587). Also: nearly all actives have a fitted effect of over 30% in size. In short, it runs like this: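 HTR2A-CHO cells, plated 18 h at 37 C/5% CO2, dye-loaded 1 h at 37 C; compounds in DMSO added by pin tool (agonist mode). Intracellular calcium flux read as kinetic fluorescence on FDSS over 2 min at 1 s intervals.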
5-hydroxytryptamine receptor 2A (Homo sapiens), sequence (P28223 whole entry, looked up): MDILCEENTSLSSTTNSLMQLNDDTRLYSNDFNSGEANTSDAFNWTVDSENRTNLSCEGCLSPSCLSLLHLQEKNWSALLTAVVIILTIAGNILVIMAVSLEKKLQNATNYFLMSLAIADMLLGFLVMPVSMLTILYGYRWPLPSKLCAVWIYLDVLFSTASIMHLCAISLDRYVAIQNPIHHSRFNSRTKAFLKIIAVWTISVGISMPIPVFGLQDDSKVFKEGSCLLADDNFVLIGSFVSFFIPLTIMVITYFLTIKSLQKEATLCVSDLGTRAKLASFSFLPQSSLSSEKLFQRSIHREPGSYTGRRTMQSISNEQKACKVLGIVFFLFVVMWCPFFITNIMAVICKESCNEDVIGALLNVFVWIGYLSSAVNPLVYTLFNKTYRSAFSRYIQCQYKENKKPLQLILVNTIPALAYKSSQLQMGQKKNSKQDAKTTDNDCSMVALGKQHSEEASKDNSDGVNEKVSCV
% is scaled to controls: 0 for no effect and ±100 for the full control effect.

D(2) dopamine receptor (Homo sapiens), sequence (P14416 whole entry, looked up): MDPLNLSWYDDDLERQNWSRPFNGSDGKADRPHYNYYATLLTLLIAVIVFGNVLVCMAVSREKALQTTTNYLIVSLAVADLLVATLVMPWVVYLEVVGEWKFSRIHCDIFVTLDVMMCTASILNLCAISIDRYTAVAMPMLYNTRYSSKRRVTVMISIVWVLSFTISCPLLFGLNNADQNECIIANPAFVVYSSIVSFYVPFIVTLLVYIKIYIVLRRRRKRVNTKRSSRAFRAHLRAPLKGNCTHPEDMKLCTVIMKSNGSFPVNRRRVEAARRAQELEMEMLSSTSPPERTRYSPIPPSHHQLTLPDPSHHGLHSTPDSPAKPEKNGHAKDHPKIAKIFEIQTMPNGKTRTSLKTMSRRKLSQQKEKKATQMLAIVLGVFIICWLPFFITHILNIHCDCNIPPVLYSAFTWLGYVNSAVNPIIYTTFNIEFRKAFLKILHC
Beta-2 adrenergic receptor (Homo sapiens), sequence (P07550 whole entry, looked up): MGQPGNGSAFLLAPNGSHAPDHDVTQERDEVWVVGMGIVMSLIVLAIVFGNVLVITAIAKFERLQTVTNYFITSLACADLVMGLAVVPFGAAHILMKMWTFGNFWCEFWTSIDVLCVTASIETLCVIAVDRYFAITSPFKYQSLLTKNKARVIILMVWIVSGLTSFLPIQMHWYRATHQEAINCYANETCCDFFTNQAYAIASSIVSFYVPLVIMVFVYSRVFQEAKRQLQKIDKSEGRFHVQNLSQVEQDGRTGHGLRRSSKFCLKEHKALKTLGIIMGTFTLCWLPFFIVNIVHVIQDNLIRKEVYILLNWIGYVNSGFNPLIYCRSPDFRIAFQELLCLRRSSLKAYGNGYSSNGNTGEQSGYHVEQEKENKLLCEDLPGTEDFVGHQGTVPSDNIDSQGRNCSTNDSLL
Muscarinic acetylcholine receptor M1 (Homo sapiens), sequence (P11229 whole entry, looked up): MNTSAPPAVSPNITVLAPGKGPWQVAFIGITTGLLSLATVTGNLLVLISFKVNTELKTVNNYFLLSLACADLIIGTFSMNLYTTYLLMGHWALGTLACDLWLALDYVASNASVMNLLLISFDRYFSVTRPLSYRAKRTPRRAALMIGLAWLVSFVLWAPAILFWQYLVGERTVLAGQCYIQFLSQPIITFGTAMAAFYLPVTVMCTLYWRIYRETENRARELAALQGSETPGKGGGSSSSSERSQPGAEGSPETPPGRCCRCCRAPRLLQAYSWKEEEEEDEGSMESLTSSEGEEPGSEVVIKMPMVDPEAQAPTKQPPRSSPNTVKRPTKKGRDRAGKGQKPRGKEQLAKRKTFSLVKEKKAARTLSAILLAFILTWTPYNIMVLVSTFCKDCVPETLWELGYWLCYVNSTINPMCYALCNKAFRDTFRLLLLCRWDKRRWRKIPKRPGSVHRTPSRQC

`CC(=O)O[C@]1(C(C)=O)CC[C@H]2[C@@H]3C=C(Cl)C4=CC(=O)CC[C@]4(C)[C@H]3CC[C@@]21C`: the Potency in test [1] is 68.5 µM (active) and inactive. Further, the Potency result in test [2], in test [3], in test [4], in test [5], in test [6] and in test [7] was “inactive” each time. Further, the Potency entry in [8], in [9], in [10], in test [11] and in test [12] was “inactive” in each case.

For `O=C1OC2(c3ccccc31)c1cc(I)c(O)c(I)c1Oc1c2cc(I)c(O)c1I`, the Potency result in [1] is “inactive and 33.1 µM (active)”; in [13] it was 22.1 µM (active) [middle of 4 runs]; in [3], 39 µM (active) and 22.1 µM (active) and 19 µM (active); in test [16], 33.4 µM (active) [middle of 4 runs]; in [19], 33.5 µM (active); in test [11], 39 µM (active) and 31 µM (active). Further, the Potency result in [5], in test [6], in test [7], in test [8], in test [9] and in test [14] was “inactive” in each case. The Potency entry in test [15], in [17] and in test [18] was “inactive” throughout.

For the molecule `CCCCCCCCCC(=O)O`, the Potency result in [1], in test [13], in test [2], in [3], in [5] and in [6] was “inactive” each time. Further, the Potency result in test [8], in [9], in [14], in test [20], in test [15] and in test [16] was “inactive” throughout. The Potency result in test [18], in test [19], in [11] and in test [12] was “inactive” throughout.

For `OC1C(O)C(O)C(O)C(O)C1O` (stereo unspecified), the Potency result in test [1], in test [13], in test [2], in [6], in test [8] and in test [14] was “inactive” throughout. In addition, the Potency entry in test [20], in test [15], in test [16], in [18], in test [19] and in [10] was “inactive” each time. Besides, in test [12], the Potency result is “inactive”.

Regarding `CC1(C)OC[C@@H]2O[C@@]3(C(=O)O)OC(C)(C)O[C@H]3[C@@H]2O1`, the Potency entry in test [1], in test [13], in test [3], in test [6], in [7] and in [8] was “inactive” throughout. The Potency result in [14], in test [20], in [15], in test [16], in test [17] and in test [18] was “inactive” in each case. Also, the Potency entry in test [19], in [11] and in [12] was “inactive” each time.

For `CC(C)C(=O)Nc1ccc([N+](=O)[O-])c(C(F)(F)F)c1`, the Potency entry in test [1], in test [13], in test [2], in test [6], in test [8] and in test [18] was “inactive” in each case. Moreover, the Potency result in [19], in [10] and in test [12] was “inactive” throughout.

With `OCc1ccc(Cl)cc1Cl`, the Potency result in test [1], in test [13], in test [3], in test [4], in test [5] and in test [6] was “inactive” each time. The Potency result in test [7], in test [9], in test [14], in test [20], in test [16] and in test [17] was “inactive” each time. The Potency result in test [18], in test [19], in [10], in test [11] and in [12] was “inactive” in each case.

For `OB(O)O`, the Potency result in test [1], in [2], in [3], in [4], in test [5] and in test [6] was “inactive” each time. Further, the Potency entry in test [7], in [8], in [9], in [14], in test [20] and in [15] was “inactive” each time. For the same molecule, the Potency result in test [16], in [17], in test [18], in test [19], in [10] and in test [11] was “inactive” each time. Moreover, the Potency entry in test [12] was “inactive”.

As for `Nc1cccc(C(F)(F)F)c1`, the Potency result in test [1], in [13], in test [2], in test [4], in [5] and in test [6] was “inactive” each time. For the same molecule, the Potency entry in test [7], in [8], in test [9], in test [14], in test [20] and in test [16] was “inactive” throughout. In addition, the Potency entry in test [17], in test [18], in test [11] and in [12] was “inactive” throughout. The Potency entry in test [19] was “inactive and 54.5 µM (active)”.

Consider `c1ccc2[nH]c(-c3cscn3)nc2c1`, for which the Potency in test [1] was 27.3 µM (active) and 6.68 µM (active). Also, the Potency entry in test [13], in [2], in [6], in test [7], in [8] and in test [17] was “inactive” throughout. Further, the Potency result in test [18], in test [19], in test [10] and in test [12] was “inactive” in each case.

With `COc1ccccc1O`, the Potency result in [1], in [13], in [2], in [4], in test [6] and in [7] was “inactive” each time. Also, the Potency result in [8], in [9], in [14], in [20], in test [16] and in [17] was “inactive” throughout. For the same molecule, the Potency entry in test [18], in test [19], in test [10], in [11] and in [12] was “inactive” throughout.
